Measurements taken from the supplement of paper PMC7411054.

How the values were obtained:
Assay in all cases: phenotypically active (imaging signature differs from DMSO and reproducible) at any of 0.3-9 uM (binary (1 = active, 0 = inactive)); higher = active
Conditions in all cases: treatment time: 24 h
[1] = tested on: A549-ACTB-RAB5A
Summary of the method: (§1)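 After 24 h at 0.3, 1, 3 or 9 µM, with four wells per treatment, fifteen gene-edited A549, HepG2 and WPMY1 reporter lines carrying BFP, GFP and RFP/FusionRed were imaged live. Each well's live-cell features were expressed relative to solvent control wells. Deviation required ≥3 of 4 wells past the 95th percentile of control Euclidean distances, and reproducibility a median replicate Pearson correlation over the 95th percentile of non-replicates. Phenotypic activity rested on both.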

[2] = tested on: A549-CANX-COX4
Summary of the method: as §1

[3] = tested on: A549-GM130-SQSTM1
Summary of the method: as §1

[4] = tested on: A549-TP53BP1-CLTA
Summary of the method: as §1

[5] = tested on: A549-TUBA1B-RELA
Summary of the method: as §1

[6] = tested on: HepG2-ACTB-RAB5A
Summary of the method: as §1

[7] = tested on: HepG2-CANX-COX4
Summary of the method: as §1

[8] = tested on: HepG2-GM130-SQSTM1
Summary of the method: as §1

[9] = tested on: HepG2-TP53BP1-CLTA
Summary of the method: as §1

[10] = tested on: HepG2-TUBA1B-RELA
Summary of the method: as §1

[11] = tested on: WPMY1-ACTB-RAB5A
Summary of the method: as §1

[12] = tested on: WPMY1-CANX-COX4
Summary of the method: as §1

[13] = tested on: WPMY1-GM130-SQSTM1
Summary of the method: as §1

[14] = tested on: WPMY1-TP53BP1-CLTA
Summary of the method: as §1

[15] = tested on: WPMY1-TUBA1B-RELA
Summary of the method: as §1

Measured: phenotypically active

CC[N+](C)(C)c1cccc(O)c1 [edrophonium]
inactive: [1] 0 | [2] 0 | [3] 0 | [4] 0 | [5] 0 | [6] 0 | [7] 0 | [8] 0 | [9] 0 | [10] 0 | [11] 0 | [12] 0 | [13] 0 | [14] 0 | [15] 0

C=C1C[C@]23C[C@@]1(O)CC[C@H]2[C@@]12C=C[C@H](O)[C@](C)(C(=O)O1)[C@H]2[C@@H]3C(=O)O [Gibberellic acid]
inactive: [1] 0 | [2] 0 | [3] 0 | [4] 0 | [5] 0 | [6] 0 | [7] 0 | [8] 0 | [9] 0 | [10] 0 | [11] 0 | [12] 0 | [13] 0 | [14] 0 | [15] 0

C#C[C@]1(O)CC[C@H]2[C@@H]3CCC4=CCCC[C@@H]4[C@H]3C(=C)C[C@@]21CC [desogestrel]
inactive: [1] 0 | [2] 0 | [3] 0 | [4] 0 | [5] 0 | [6] 0 | [7] 0 | [8] 0 | [9] 0 | [10] 0 | [11] 0 | [12] 0 | [13] 0 | [14] 0 | [15] 0

FC(F)OC(F)C(F)(F)F (stereo not given) [desflurane]
inactive: [1] 0 | [2] 0 | [3] 0 | [4] 0 | [5] 0 | [6] 0 | [7] 0 | [8] 0 | [9] 0 | [10] 0 | [11] 0 | [12] 0 | [13] 0 | [14] 0 | [15] 0

CCCC(=O)O [Sodium butyrate]
inactive: [1] 0 | [2] 0 | [3] 0 | [4] 0 | [5] 0 | [6] 0 | [7] 0 | [8] 0 | [9] 0 | [10] 0 | [11] 0 | [12] 0 | [13] 0 | [14] 0 | [15] 0

CCc1c(C)[nH]c2c1C(=O)C(CN1CCOCC1)CC2 (stereo not given) [molindone]
inactive: [1] 0 | [2] 0 | [3] 0 | [4] 0 | [5] 0 | [6] 0 | [7] 0 | [8] 0 | [9] 0 | [10] 0 | [11] 0 | [12] 0 | [13] 0 | [14] 0 | [15] 0

Cc1ccc(N(CC2=NCCN2)c2cccc(O)c2)cc1 [phentolamine]
inactive: [1] 0 | [2] 0 | [3] 0 | [4] 0 | [5] 0 | [6] 0 | [7] 0 | [8] 0 | [9] 0 | [10] 0 | [11] 0 | [12] 0 | [13] 0 | [14] 0 | [15] 0

CCO[C@@H](Cc1ccc(OCCc2ccc(OS(C)(=O)=O)cc2)cc1)C(=O)O [Tesaglitazar]
inactive: [1] 0 | [2] 0 | [3] 0 | [4] 0 | [5] 0 | [6] 0 | [7] 0 | [8] 0 | [9] 0 | [10] 0 | [11] 0 | [12] 0 | [13] 0 | [14] 0 | [15] 0

CCCCN1CCCCC1C(=O)Nc1c(C)cccc1C (stereo not given) [bupivacaine]
inactive: [1] 0 | [2] 0 | [3] 0 | [4] 0 | [5] 0 | [6] 0 | [7] 0 | [8] 0 | [9] 0 | [10] 0 | [11] 0 | [12] 0 | [13] 0 | [14] 0 | [15] 0

CN(C)CCc1c[nH]c2ccc(C[C@H]3COC(=O)N3)cc12 [zolmitriptan]
inactive: [1] 0 | [2] 0 | [3] 0 | [4] 0 | [5] 0 | [6] 0 | [7] 0 | [8] 0 | [9] 0 | [10] 0 | [11] 0 | [12] 0 | [13] 0 | [14] 0 | [15] 0

CN(C)CCc1c[nH]c2ccc(Cn3cncn3)cc12 [rizatriptan]
inactive: [1] 0 | [2] 0 | [3] 0 | [4] 0 | [5] 0 | [6] 0 | [7] 0 | [8] 0 | [9] 0 | [10] 0 | [11] 0 | [12] 0 | [13] 0 | [14] 0 | [15] 0

O=NN(CCCl)C(=O)NCCCl [carmustine]
inactive: [1] 0 | [2] 0 | [3] 0 | [4] 0 | [5] 0 | [6] 0 | [7] 0 | [8] 0 | [9] 0 | [10] 0 | [11] 0 | [12] 0 | [13] 0 | [14] 0 | [15] 0

Nc1ccc(C(=O)O)c(O)c1 [aminosalicylate]
inactive: [1] 0 | [2] 0 | [3] 0 | [4] 0 | [5] 0 | [6] 0 | [7] 0 | [8] 0 | [9] 0 | [10] 0 | [11] 0 | [12] 0 | [13] 0 | [14] 0 | [15] 0

CN1[C@@H](CC(=O)c2ccccc2)CCC[C@H]1C[C@H](O)c1ccccc1 [Lobeline alpha (-) hydrochoride]
inactive: [1] 0 | [2] 0 | [3] 0 | [4] 0 | [5] 0 | [6] 0 | [7] 0 | [8] 0 | [9] 0 | [10] 0 | [11] 0 | [12] 0 | [13] 0 | [14] 0 | [15] 0

COC1=C(O)C(=O)c2ccccc2C1=O [2-hydroxy-3-methoxy-naphtoquinone]
inactive: [1] 0 | [2] 0 | [3] 0 | [4] 0 | [5] 0 | [6] 0 | [7] 0 | [8] 0 | [9] 0 | [10] 0 | [11] 0 | [12] 0 | [13] 0 | [14] 0 | [15] 0

COc1cc2c(cc1OC)C(=O)C(CC1CCN(Cc3ccccc3)CC1)C2 (stereo not given) [donepezil]
inactive: [1] 0 | [2] 0 | [3] 0 | [4] 0 | [5] 0 | [6] 0 | [7] 0 | [8] 0 | [9] 0 | [10] 0 | [11] 0 | [12] 0 | [13] 0 | [14] 0 | [15] 0

C[C@H](Cc1cc2c(c(C(N)=O)c1)N(CCCO)CC2)NCCOc1ccccc1OCC(F)(F)F [silodosin]
inactive: [1] 0 | [2] 0 | [3] 0 | [4] 0 | [5] 0 | [6] 0 | [7] 0 | [8] 0 | [9] 0 | [10] 0 | [11] 0 | [12] 0 | [13] 0 | [14] 0 | [15] 0

C[C@@H]1O[C@@H](O[C@H]2C(=O)c3c(O)cc(O)cc3O[C@@H]2c2ccc(O)c(O)c2)[C@H](O)[C@H](O)[C@H]1O [Astilbin]
inactive: [1] 0 | [2] 0 | [3] 0 | [4] 0 | [5] 0 | [6] 0 | [7] 0 | [8] 0 | [9] 0 | [10] 0 | [11] 0 | [12] 0 | [13] 0 | [14] 0 | [15] 0

NCCC(=O)NCCc1c[nH]cn1 [Carcinine]
inactive: [1] 0 | [2] 0 | [3] 0 | [4] 0 | [5] 0 | [6] 0 | [7] 0 | [8] 0 | [9] 0 | [10] 0 | [11] 0 | [12] 0 | [13] 0 | [14] 0 | [15] 0

CN1CC[C@]23c4ccccc4N[C@H]1[C@]21CCN(C)[C@H]3Nc2ccccc21 [Calycanthine]
inactive: [1] 0 | [2] 0 | [3] 0 | [4] 0 | [5] 0 | [6] 0 | [7] 0 | [8] 0 | [9] 0 | [10] 0 | [11] 0 | [12] 0 | [13] 0 | [14] 0 | [15] 0

COc1cc(C#N)ccc1S(=O)(=O)Nc1ccc2c(c1)cc(C)c(=O)n2C
inactive: [1] 0 | [2] 0 | [3] 0 | [4] 0 | [5] 0 | [6] 0 | [7] 0 | [8] 0 | [9] 0 | [10] 0 | [11] 0 | [12] 0 | [13] 0 | [14] 0 | [15] 0

COc1c(OC2OC(CO)[C@@H](O)[C@H](O)[C@H]2O)cc2c(c1OC)-c1ccc(OC)c(=O)cc1[C@@H](NC(C)=O)CC2 (stereo not given in full) [Colchicoside]
inactive: [1] 0 | [2] 0 | [3] 0 | [4] 0 | [5] 0 | [6] 0 | [7] 0 | [8] 0 | [9] 0 | [10] 0 | [11] 0 | [12] 0 | [13] 0 | [14] 0 | [15] 0

COc1ccc(CN(CCN(C)C)c2ccccn2)cc1 [mepyramine]
inactive: [1] 0 | [2] 0 | [3] 0 | [4] 0 | [5] 0 | [6] 0 | [7] 0 | [8] 0 | [9] 0 | [10] 0 | [11] 0 | [12] 0 | [13] 0 | [14] 0 | [15] 0
